Out of some 5,500 compounds screened, about 2,000 (36%) were called active. Inconclusive results (about 18%) are left out. Rule as the data show it: active = normalized growth mostly below about 0.91 (no sharp cut-off); inconclusive = no clear call, values can overlap the other calls; inactive = mostly above about 0.92. This is one part of the list.
Assay: chemical genetic growth profiling, strain panel (AID 1159580);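 also: tested at 20 µM; growth read once vehicle control cultures reached saturation at 30 °C; 1 = growth at the plate median or of vehicle wells; lower values mean less growth of the strain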
Conditions: growth OD

Measured: normalized growth

COc1ccc2c(c1)C1(C)CCC(=O)CC1CC2 (stereo not drawn)
inactive: S. cerevisiae deletion strains, locus YAL021C, strain ccr4, stronger effect = lower value 1.01 | S. cerevisiae deletion strains, locus YAL026C, strain drs2, stronger effect = lower value 1.04 | S. cerevisiae deletion strains, locus YAL030W, strain snc1, stronger effect = lower value 1 | S. cerevisiae deletion strains, locus YBL061C, strain skt5, stronger effect = lower value 1.01 | S. cerevisiae deletion strains, locus YBR009C, strain hhf1, stronger effect = lower value 1.01 | S. cerevisiae deletion strains, locus YBR021W, strain FUR4, stronger effect = lower value 0.976 | S. cerevisiae deletion strains, locus YBR023C, strain chs3, stronger effect = lower value 1.01 | S. cerevisiae deletion strains, locus YBR171W, strain sec66, stronger effect = lower value 1.01 | S. cerevisiae deletion strains, locus YBR229C, strain ROT2, stronger effect = lower value 0.994 | S. cerevisiae deletion strains, locus YBR231C, strain swc5, stronger effect = lower value 1.04 | S. cerevisiae deletion strains, locus YBR279W, strain paf1, stronger effect = lower value 1 | S. cerevisiae deletion strains, locus YCL011C, strain gbp2, stronger effect = lower value 1.01 | S. cerevisiae deletion strains, locus YCL016C, strain dcc1, stronger effect = lower value 1 | S. cerevisiae deletion strains, locus YCL029C, strain bik1, stronger effect = lower value 0.986 | S. cerevisiae deletion strains, locus YCL061C, strain MRC1, stronger effect = lower value 1.01 | S. cerevisiae deletion strains, locus YCL069W, strain vba3, stronger effect = lower value 1 | S. cerevisiae deletion strains, locus YCR088W, strain abp1, stronger effect = lower value 1.01 | S. cerevisiae deletion strains, locus YDL005C, strain med2, stronger effect = lower value 1.01 | S. cerevisiae deletion strains, locus YDL035C, strain GPR1, stronger effect = lower value 1.01 | S. cerevisiae deletion strains, locus YDL040C, strain nat1, stronger effect = lower value 0.999 | S. cerevisiae deletion strains, locus YDL074C, strain BRE1, stronger effect = lower value 1.02 | S. cerevisiae deletion strains, locus YDL101C, strain DUN1, stronger effect = lower value 0.998 | S. cerevisiae deletion strains, locus YDL134C, strain PPH21, stronger effect = lower value 0.947 | S. cerevisiae deletion strains, locus YDL185W, strain tfp1, stronger effect = lower value 0.989 | S. cerevisiae deletion strains, locus YDL192W, strain arf1, stronger effect = lower value 0.989 | S. cerevisiae deletion strains, locus YDR001C, strain nth1, stronger effect = lower value 1.01 | S. cerevisiae deletion strains, locus YDR069C, strain doa4, stronger effect = lower value 1.02 | S. cerevisiae deletion strains, locus YDR101C, strain arx1, stronger effect = lower value 1 | S. cerevisiae deletion strains, locus YDR137W, strain rgp1, stronger effect = lower value 0.967 | S. cerevisiae deletion strains, locus YDR150W, strain NUM1, stronger effect = lower value 0.991 | S. cerevisiae deletion strains, locus YDR159W, strain sac3, stronger effect = lower value 1.06 | S. cerevisiae deletion strains, locus YDR162C, strain NBP2, stronger effect = lower value 1 | S. cerevisiae deletion strains, locus YDR195W, strain ref2 1.04 | S. cerevisiae deletion strains, locus YDR297W, strain sur2, stronger effect = lower value 1.02 | S. cerevisiae deletion strains, locus YDR318W, strain mcm21, stronger effect = lower value 0.988 | S. cerevisiae deletion strains, locus YDR334W, strain swr1, stronger effect = lower value 1 | S. cerevisiae deletion strains, locus YDR335W, strain msn5, stronger effect = lower value 1.01 | S. cerevisiae deletion strains, locus YDR388W, stronger effect = lower value 0.989 | S. cerevisiae deletion strains, locus YDR392W, strain spt3, stronger effect = lower value 0.996 | S. cerevisiae deletion strains, locus YDR502C, strain sam2, stronger effect = lower value 0.977 | S. cerevisiae deletion strains, locus YEL003W, strain gim4, stronger effect = lower value 1.01 | S. cerevisiae deletion strains, locus YEL037C, strain rad23, stronger effect = lower value 1.02 | S. cerevisiae deletion strains, locus YEL061C, strain CIN8 (second series), stronger effect = lower value 1.01 | S. cerevisiae deletion strains, locus YEL061C, strain CIN8, stronger effect = lower value 0.993 | S. cerevisiae deletion strains, locus YER015W, strain faa2, stronger effect = lower value 1.01 | S. cerevisiae deletion strains, locus YER016W, strain bim1, stronger effect = lower value 1 | S. cerevisiae deletion strains, locus YER110C, stronger effect = lower value 0.979 | S. cerevisiae deletion strains, locus YER111C, strain swi4, stronger effect = lower value 1.01 | S. cerevisiae deletion strains, locus YER155C, strain BEM2 (second series), stronger effect = lower value 1.02 | S. cerevisiae deletion strains, locus YER155C, strain BEM2, stronger effect = lower value 0.988 | S. cerevisiae deletion strains, locus YER167W, strain BCK2, stronger effect = lower value 0.999 | S. cerevisiae deletion strains, locus YFR010W, strain ubp6, stronger effect = lower value 1.02 | S. cerevisiae deletion strains, locus YGL078C, strain dbp3, stronger effect = lower value 0.982 | S. cerevisiae deletion strains, locus YGL086W, strain mad1, stronger effect = lower value 0.98 | S. cerevisiae deletion strains, locus YGL167C, strain pmr1, stronger effect = lower value 1.01 | S. cerevisiae deletion strains, locus YGL173C, strain kem1, stronger effect = lower value 1.01 | S. cerevisiae deletion strains, locus YGL227W, strain vid30, stronger effect = lower value 1.01 | S. cerevisiae deletion strains, locus YGL240W, strain doc1, stronger effect = lower value 1.01 | S. cerevisiae deletion strains, locus YGL248W, strain PDE1, stronger effect = lower value 0.971 | S. cerevisiae deletion strains, locus YGL253W, strain hxk2, stronger effect = lower value 1.03 | S. cerevisiae deletion strains, locus YGR135W, strain pre9, stronger effect = lower value 0.965 | S. cerevisiae deletion strains, locus YGR252W, strain gcn5, stronger effect = lower value 0.96 | S. cerevisiae deletion strains, locus YHR013C, strain ard1, stronger effect = lower value 1.05 | S. cerevisiae deletion strains, locus YHR027C, strain rpn1, stronger effect = lower value 1.03 | S. cerevisiae deletion strains, locus YHR030C, strain SLT2, stronger effect = lower value 0.993 | S. cerevisiae deletion strains, locus YHR079C, strain IRE1 (second series), stronger effect = lower value 0.991 | S. cerevisiae deletion strains, locus YHR094C, strain hxt1, stronger effect = lower value 0.984 | S. cerevisiae deletion strains, locus YHR129C, strain ARP1, stronger effect = lower value 0.993 | S. cerevisiae deletion strains, locus YHR142W, strain chs7, stronger effect = lower value 1.02 | S. cerevisiae deletion strains, locus YHR200W, strain rpn10, stronger effect = lower value 0.985 | S. cerevisiae deletion strains, locus YIL066C, strain RNR3, stronger effect = lower value 1.01 | S. cerevisiae deletion strains, locus YIL073C, strain SPO22, stronger effect = lower value 0.994 | S. cerevisiae deletion strains, locus YIL125W, strain kgd1, stronger effect = lower value 0.987 | S. cerevisiae deletion strains, locus YIR030C, strain dcg1, stronger effect = lower value 0.983 | S. cerevisiae deletion strains, locus YJL092W, strain hpr5, stronger effect = lower value 1.01 | S. cerevisiae deletion strains, locus YJL095W, strain BCK1 (second series), stronger effect = lower value 1.01 | S. cerevisiae deletion strains, locus YJL095W, strain BCK1, stronger effect = lower value 0.953 | S. cerevisiae deletion strains, locus YJL115W, strain asf1, stronger effect = lower value 1.02 | S. cerevisiae deletion strains, locus YJL129C, strain trk1, stronger effect = lower value 1.01 | S. cerevisiae deletion strains, locus YJL134W, strain LCB3, stronger effect = lower value 0.992 | S. cerevisiae deletion strains, locus YJL154C, strain vps35, stronger effect = lower value 1.01 | S. cerevisiae deletion strains, locus YJL164C, strain tpk1, stronger effect = lower value 1.01 | S. cerevisiae deletion strains, locus YJL166W, strain qcr8, stronger effect = lower value 1.01 | S. cerevisiae deletion strains, locus YJL168C, strain set2, stronger effect = lower value 0.989 | S. cerevisiae deletion strains, locus YJL187C, strain SWE1 (second series), stronger effect = lower value 0.979 | S. cerevisiae deletion strains, locus YJL187C, strain SWE1, stronger effect = lower value 1.01 | S. cerevisiae deletion strains, locus YJR043C, strain POL32, stronger effect = lower value 1.03 | S. cerevisiae deletion strains, locus YKL009W, strain mrt4, stronger effect = lower value 0.969 | S. cerevisiae deletion strains, locus YKL068W, stronger effect = lower value 0.978 | S. cerevisiae deletion strains, locus YKL085W, strain MDH1 (second series), stronger effect = lower value 0.984 | S. cerevisiae deletion strains, locus YKL085W, strain MDH1, stronger effect = lower value 0.984 | S. cerevisiae deletion strains, locus YKL160W, strain elf1, stronger effect = lower value 1 | S. cerevisiae deletion strains, locus YKR001C, strain vps1, stronger effect = lower value 0.965 | S. cerevisiae deletion strains, locus YKR026C, strain gcn3, stronger effect = lower value 1.01 | S. cerevisiae deletion strains, locus YKR091W, strain srl3, stronger effect = lower value 1.01 | S. cerevisiae deletion strains, locus YLL001W, strain dnm1, stronger effect = lower value 1.01 | S. cerevisiae deletion strains, locus YLL026W, stronger effect = lower value 1 | S. cerevisiae deletion strains, locus YLL041C, strain sdh2, stronger effect = lower value 1 | S. cerevisiae deletion strains, locus YLR027C, strain aat2, stronger effect = lower value 1 | S. cerevisiae deletion strains, locus YLR039C, strain RIC1, stronger effect = lower value 0.957 | S. cerevisiae deletion strains, locus YLR058C, strain SHM2, stronger effect = lower value 0.996 | S. cerevisiae deletion strains, locus YLR102C, strain apc9, stronger effect = lower value 0.98 | S. cerevisiae deletion strains, locus YLR221C, strain rsa3, stronger effect = lower value 1.03 | S. cerevisiae deletion strains, locus YLR258W, strain gsy2, stronger effect = lower value 1.02 | S. cerevisiae deletion strains, locus YLR262C, strain YPT6 (second series), stronger effect = lower value 0.99 | S. cerevisiae deletion strains, locus YLR268W, strain sec22, stronger effect = lower value 0.978 | S. cerevisiae deletion strains, locus YLR320W, strain mms22, stronger effect = lower value 1.02 | S. cerevisiae deletion strains, locus YLR330W, strain CHS5, stronger effect = lower value 0.986 | S. cerevisiae deletion strains, locus YLR342W, strain FKS1 (second series), stronger effect = lower value 0.949 | S. cerevisiae deletion strains, locus YLR342W, strain FKS1, stronger effect = lower value 1.01 | S. cerevisiae deletion strains, locus YLR357W, strain rsc2, stronger effect = lower value 1.01 | S. cerevisiae deletion strains, locus YLR370C, strain arc18, stronger effect = lower value 1 | S. cerevisiae deletion strains, locus YLR371W, strain rom2, stronger effect = lower value 1 | S. cerevisiae deletion strains, locus YLR384C, strain iki3, stronger effect = lower value 1.01 | S. cerevisiae deletion strains, locus YLR418C, strain cdc73, stronger effect = lower value 0.962 | S. cerevisiae deletion strains, locus YML016C, strain PPZ1, stronger effect = lower value 0.987 | S. cerevisiae deletion strains, locus YML032C, strain rad52, stronger effect = lower value 0.996 | S. cerevisiae deletion strains, locus YML120C, strain ndi1, stronger effect = lower value 0.996 | S. cerevisiae deletion strains, locus YML124C, strain tub3, stronger effect = lower value 0.98 | S. cerevisiae deletion strains, locus YMR058W, strain fet3, stronger effect = lower value 1.02 | S. cerevisiae deletion strains, locus YMR078C, strain ctf18, stronger effect = lower value 0.985 | S. cerevisiae deletion strains, locus YMR125W, strain sto1, stronger effect = lower value 0.994 | S. cerevisiae deletion strains, locus YMR129W, stronger effect = lower value 1.01 | S. cerevisiae deletion strains, locus YMR205C, strain PFK2, stronger effect = lower value 1.01 | S. cerevisiae deletion strains, locus YMR223W, strain ubp8, stronger effect = lower value 0.975 | S. cerevisiae deletion strains, locus YMR231W, strain pep5, stronger effect = lower value 1.01 | S. cerevisiae deletion strains, locus YMR263W, strain SAP30, stronger effect = lower value 0.99 | S. cerevisiae deletion strains, locus YMR307W, strain GAS1, stronger effect = lower value 1.04 | S. cerevisiae deletion strains, locus YNL067W, strain RPL9B, stronger effect = lower value 0.974 | S. cerevisiae deletion strains, locus YNL071W, strain lat1, stronger effect = lower value 1 | S. cerevisiae deletion strains, locus YNL209W, strain ssb2, stronger effect = lower value 1.01 | S. cerevisiae deletion strains, locus YNL233W, strain BNI4, stronger effect = lower value 0.971 | S. cerevisiae deletion strains, locus YNL248C, strain rpa49, stronger effect = lower value 1.06 | S. cerevisiae deletion strains, locus YNL250W, strain rad50, stronger effect = lower value 0.994 | S. cerevisiae deletion strains, locus YNL271C, strain bni1, stronger effect = lower value 0.986 | S. cerevisiae deletion strains, locus YNL298W, strain CLA4, stronger effect = lower value 0.982 | S. cerevisiae deletion strains, locus YNL307C, strain MCK1, stronger effect = lower value 0.98 | S. cerevisiae deletion strains, locus YNL322C, strain KRE1 (second series), stronger effect = lower value 0.995 | S. cerevisiae deletion strains, locus YNR049C, strain mso1, stronger effect = lower value 1.04 | S. cerevisiae deletion strains, locus YNR052C, strain pop2, stronger effect = lower value 0.986 | S. cerevisiae deletion strains, locus YOL006C, strain TOP1, stronger effect = lower value 0.969 | S. cerevisiae deletion strains, locus YOL012C, strain htz1 0.718 | S. cerevisiae deletion strains, locus YOL147C, strain pex11, stronger effect = lower value 0.988 | S. cerevisiae deletion strains, locus YOR001W, strain rrp6, stronger effect = lower value 1.02 | S. cerevisiae deletion strains, locus YOR061W, strain CKA2, stronger effect = lower value 1 | S. cerevisiae deletion strains, locus YOR069W, strain VPS5, stronger effect = lower value 0.991 | S. cerevisiae deletion strains, locus YOR070C, strain gyp1, stronger effect = lower value 1.02 | S. cerevisiae deletion strains, locus YOR080W, strain dia2, stronger effect = lower value 1.01 | S. cerevisiae deletion strains, locus YOR083W, strain WHI5, stronger effect = lower value 1.01 | S. cerevisiae deletion strains, locus YOR106W, strain vam3, stronger effect = lower value 1.02 | S. cerevisiae deletion strains, locus YOR136W, strain idh2, stronger effect = lower value 0.988 | S. cerevisiae deletion strains, locus YOR144C, strain elg1, stronger effect = lower value 0.985 | S. cerevisiae deletion strains, locus YOR184W, strain ser1, stronger effect = lower value 0.952 | S. cerevisiae deletion strains, locus YOR265W, strain rbl2, stronger effect = lower value 0.987 | S. cerevisiae deletion strains, locus YOR270C, strain vph1, stronger effect = lower value 1.07 | S. cerevisiae deletion strains, locus YOR290C, strain snf2, stronger effect = lower value 0.981 | S. cerevisiae deletion strains, locus YOR316C, strain cot1, stronger effect = lower value 0.992 | S. cerevisiae deletion strains, locus YPL051W, strain arl3, stronger effect = lower value 1.02 | S. cerevisiae deletion strains, locus YPL055C, strain LGE1, stronger effect = lower value 1.02 | S. cerevisiae deletion strains, locus YPL078C, strain atp4, stronger effect = lower value 0.996 | S. cerevisiae deletion strains, locus YPL106C, strain sse1, stronger effect = lower value 1.04 | S. cerevisiae deletion strains, locus YPL240C, strain hsp82, stronger effect = lower value 0.986 | S. cerevisiae deletion strains, locus YPR119W, strain clb2, stronger effect = lower value 0.984 | S. cerevisiae deletion strains, locus YPR141C, strain kar3, stronger effect = lower value 0.96 | S. cerevisiae deletion strains, locus YPR163C, strain tif3, stronger effect = lower value 0.97 | S. cerevisiae deletion strains, locus YPR167C, strain met16, stronger effect = lower value 0.981 | S. cerevisiae deletion strains, strain wtn01, stronger effect = lower value 0.98 | S. cerevisiae strains, strain wild type, stronger effect = lower value 1

Source: PubChem BioAssay AID1159580 (chemical genetic matrix, 2015)
